ELG1 DNA repair = ELG1-dependent DNA repair inhibition; HEK293T ELG1-luciferase reporter, luminescence, 16 h; DNA damage induced by 5-fluorouridine; hit rate 2.3% among 330,000; Potency, µM (doses to about 46.1 µM), for inactives: at the top dose activity change, negative = inhibition, actives largely listed as inhibitors; note: potency is the fitted concentration of half-maximal effect; nearly all actives have a fitted effect of over 55% in size
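Luminescence from the luciferase reporter, measured 30 min after ONE-Glo reagent at room temperature, was the read-out. Beforehand, 2,000 cells per well were exposed for 16 hr at 37 °C to 5-fluorouridine together with compound or vehicle.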
TDP1 cell noCPT = qHTS for Inhibitors of human tyrosyl-DNA phosphodiesterase 1 (TDP1): qHTS in cells in absence of CPT; DT40 Tdp1-/- hTDP1 cells, no CPT, ATP luminescence, 48 h; Potency, µM (top dose mostly 46.2 µM), for inactives: at the top dose activity change, negative = growth inhibition, usual class: inhibitors; hit rate 15% among 420,000; note: potency is the fitted concentration of half-maximal effect; nearly all actives have a fitted effect of over 55% in size
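No-CPT arm: Tdp1-/-;hTDP1 DT40 cells (400/well) plus compounds, incubated ≥48 hr at 37 °C. Readout CellTiter-Glo luminescence.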
IL1B secr inh = blocks inflammasome-driven IL-1 beta release | THP-1 LPS/ATP IL-1B secretion, AlphaLISA, 16 h; stronger effect = lower value | activity change, % at 57.5 µM | hit rate 4.7% among 360,000 | AID 743279; in the data active = activity change below about -50%; inconclusive = mostly about -30% to -49%
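Secreted IL-1B measured by AlphaLISA bead assay after 16 h compound exposure of THP-1 cells; compounds (final up to 57.5 uM) added 1 h before LPS (250 ng/mL) and ATP (1.25 mM) stimulation; lower signal means less secretion.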
RORgamma inh = inhibitors of mouse ROR gamma transcriptional activity. AID 2551. Drosophila S2 Gal4-RORgamma UAS-luciferase reporter, 20 h. Potency, µM (highest dose often 53.6 µM), for inactives: top-dose activity change, negative = inhibition, actives largely listed as inhibitors. hit rate 5.4% among 310,000; note: potency is the fitted concentration of half-maximal effect; nearly all actives have a fitted effect of over 60% in size
Target sequence (P51450 whole entry, looked up, the tested form may be a part): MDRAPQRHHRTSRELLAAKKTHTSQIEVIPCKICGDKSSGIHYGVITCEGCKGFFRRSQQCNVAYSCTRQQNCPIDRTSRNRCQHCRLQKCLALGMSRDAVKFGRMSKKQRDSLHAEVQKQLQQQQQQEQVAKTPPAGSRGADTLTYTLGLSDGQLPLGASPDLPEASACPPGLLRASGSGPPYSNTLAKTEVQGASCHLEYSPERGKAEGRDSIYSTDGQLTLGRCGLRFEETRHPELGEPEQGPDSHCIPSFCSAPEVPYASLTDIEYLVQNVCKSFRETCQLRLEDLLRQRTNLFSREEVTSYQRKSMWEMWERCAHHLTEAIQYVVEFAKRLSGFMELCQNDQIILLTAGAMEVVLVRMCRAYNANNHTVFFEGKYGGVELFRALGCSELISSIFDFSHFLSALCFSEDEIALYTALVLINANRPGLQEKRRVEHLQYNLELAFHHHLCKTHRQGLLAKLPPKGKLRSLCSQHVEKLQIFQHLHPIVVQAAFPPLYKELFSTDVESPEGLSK
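Stable Schneider cell line, Gal4 DNA-binding domain fused to ROR gamma, UAS-luciferase. Cmpd 1 hr RT → CuSO4 700 uM final → 20 hr RT → luciferase reagent 10 min → luminescence.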
Gal4-VP16 FLuc = counter-screen for ROR gamma inhibitors: Gal4-VP16 reporter | hit rate 3.5% among 310,000 | Drosophila S2 Gal4-VP16 UAS-luciferase, luminescence, 20 h | Potency, µM (doses to about 53.6 µM), for the others: top-dose activity, negative = inhibition, actives largely listed as inhibitors | AID 2546;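 note: Gal4-VP16 expression switched on by copper sulfate through the metallothionein promoter; potency is the fitted concentration of half-maximal effect; nearly all actives have a fitted effect of over 50% in size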
DT40 TDP1 CPT = growth inhibition of DT40 Tdp1-/-;hTDP1 cells with camptothecin (screen for TDP1 inhibitors). AID 686979. Potency, µM (highest dose often 46.2 µM), inactives show top-dose activity change, negative = growth inhibition, most hits filed as inhibitors. chicken DT40 Tdp1-/-;hTDP1 cells + 20 nM CPT, ATP luminescence, 48 h. hit rate 12% among 420,000; note: potency is the fitted concentration of half-maximal effect; nearly all actives have a fitted effect of over 55% in size
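Chicken DT40 Tdp1-/- cells complemented with human TDP1, 400 cells/well, exposed to compounds plus 20 nM camptothecin for at least 48 h at 37 C; viability read as ATP content by CellTiter-Glo luminescence.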
* = called active by the depositor; ? = inconclusive; nt = not tested or not shown; [ ] = dose if it differs, or a comment. Hits are enriched below; roughly 21% of the tested compounds scored in any of these assays. Unless noted, calls come from the whole dose curve; as a rule, active = well fitted curve in the direction sought with a large enough effect; inconclusive = small, poorly fitted or top-dose-only effect, or another doubt; inactive = no such curve, though single readings can be large; an effect the other way counts as inactive or inconclusive. % is set by controls: 0 for no effect and ±100 for the full control effect.

SMILES	ELG1 DNA repair	TDP1 cell noCPT	IL1B secr inh	RORgamma inh	Gal4-VP16 FLuc	DT40 TDP1 CPT
COc1ccc(-c2c(C#Cc3ccc(N(C)C)cc3)c3ccccc3n2C)cc1	?	?	-8	nt	nt	23µM*
CC1C(=O)N(Cc2cn(Cc3ccco3)nn2)CCS(=O)(=O)N1Cc1ccc(-c2cccc(N(C)C)c2)cc1 (stereo unspecified)	nt	16µM*	-18	nt	nt	26µM*
Cn1c(=O)c2c(nc(Cl)n2CCOc2ccccc2)n(C)c1=O	9.2µM*	?	2	?	?	?
O=S(=O)(c1ccc(F)cc1)N1CCN(C(=S)NC2CC2)CC1	17%	?	-6	nt	nt	-1%
CCCCCCN1CCN(C2CN(Cc3cn(Cc4ccc(C)cc4)nn3)S(=O)(=O)C2)CC1 (stereo unspecified)	nt	26µM*	-14	nt	nt	?
CCCCc1c(C)c(C#N)c2[nH]c3ccccc3n2c1=O	?	16µM*	54	?	?	23µM*
Cc1ccc(NNC(=O)c2ccno2)c(C)c1	13µM*	18µM*	45	-16%	-7%	3%
COc1ccc(CNCc2c(C(=O)O)c(C)n(Cc3ccccc3C)c2C)cc1OC	nt	-1%	nt	nt	nt	-12%
C/C(=N/OC(=O)C1CC1c1ccccc1)c1ccccc1 (stereo unspecified)	-2%	6%	7	2%	-3%[10 µM]	?
COC(=O)c1ccc(Cn2c(C)c(C(=O)NCc3ccco3)sc2=O)o1	nt	-30%	-56*	nt	nt	-22%
CNC(=O)c1ccc(CN(C)C(=O)c2cccc(S(=O)(=O)N3CCc4ccccc4C3)c2)cc1	nt	?	3	nt	nt	-9%
Cc1nc(SCC(=O)Nc2ccccc2C)cc(-c2ccccc2)n1	nt	-7%	nt	nt	nt	-7%
CN(C)CC(CCC(CN(C)C)C(O)(c1ccccc1)c1ccccc1)C(O)(c1ccccc1)c1ccccc1 (stereo unspecified)	18µM*	18µM*	-85*	?	?	23µM*
Cc1nnc2ccc(Oc3ccc(-c4ccccc4)cc3)nn12	?	?	-6	16%	?	13µM*
CC1=CC(C)(C)N2C(=O)C3(N=C(N)NC(Nc4ccccc4)=N3)c3cc(C)cc1c32 (stereo unspecified)	?	18µM*	-78*	6%	0%[0.365 µM]	?
CCc1cccc(CC)c1NC(=O)c1ccc(-c2cc(Cl)ccc2Cl)o1	nt	?	35	nt	nt	?
Cn1cccc1C1CCCN1CC(=O)Nc1ccc(C(N)=O)cc1 (stereo unspecified)	0%	10%	-10	nt	nt	-10%
Cc1ccc(NC(=O)c2ccc(Cl)c(S(=O)(=O)N3CCc4ccccc43)c2)nc1	nt	26µM*	-16	nt	nt	?
O=C(Nc1ccccc1C(=O)Nc1nnc(C(F)(F)F)s1)c1ccccc1	4.6µM*	4.1µM*	nt	4.5µM*	5µM*	2.9µM*
COC(=O)COc1cccc(NC(=O)c2cc(OC)cc(OC)c2)c1	3%	-13%	-100*	2%	17%	3%
O=C(OCc1cn([C@H]2C[C@H](c3ccc(Cl)cc3)N(Cc3cccs3)C[C@@H]2O)nn1)c1ccccc1	nt	?	-18	nt	nt	?
CCN(c1ccc(OC)cc1)S(=O)(=O)c1nnc(NC(=O)c2ccccc2C)s1	nt	-28%	nt	nt	nt	?
CC1(C)OC(c2ccccc2)=C/C(=C/C=N/NC(=O)c2ccncc2)O1	?	?	30	-2%	5%	?
COc1cccc(N(CC(=O)NCC2CCCO2)C(=O)CCC(=O)Nc2nccs2)c1 (stereo unspecified)	-3%	-4%	35	6%	6%	5%
O=C(Nc1ccc(OC(F)F)c(Cl)c1)c1ccccn1	?	?	-4	?	22%	?

High-throughput results: PubChem BioAssay, National Center for Advancing Translational Sciences (NCATS)
